Results filed as inconclusive are left out. Activity calls are given as the source filed them.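 How the source made its calls: active means all three exposure times show falling viability signal with fitted midpoint dose at most twice top tested dose; inconclusive means calls differ across the three exposure times; inactive means all three exposure times inactive.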
Experiment: SR lymphoma cell cytotoxicity, late-stage follow-up, mechanism study for HRAS target identification, Alamar Blue fluorescence, several timepoints, dry powder (AID 720626)

Row | SMILES | outcome
1 | CCC(=O)N(c1ccc(OC)c(Cl)c1)C(C(=O)NCCc1ccccc1)c1cccs1 (configuration not stated) | inactive
2 | Cc1onc(C(=O)N2CCN(C(c3ccncc3)c3ccncc3)CC2)c1[N+](=O)[O-] | inactive
